Test results: PubChem BioAssay AID1159580 (chemical genetic matrix, 2015)
Where “and” joins values, the source holds several entries; their conditions need not be identical. Equal entries are not always repeated. The whole screen tested about 5,500 compounds, of which about 2,000 (36%) were called active. Another 18% or so got no clear call; they are omitted. Cut-off read from the data, not from the text of the source: active = normalized growth mostly below about 0.91 (no sharp cut-off); inconclusive = no clear call, values can overlap the other calls; inactive = mostly above about 0.92. Some of the results follow.

Test: chemical genetic growth profiling, strain panel (AID 1159580);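 note: tested at 20 µM; growth read once vehicle control cultures reached saturation at 30 °C; 1 = growth at the plate median or of vehicle wells; lower values mean less growth of the strain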
Details: S. cerevisiae deletion strains, growth OD

Measured: normalized growth

O=C(c1ccccc1)c1ccc2n1CCC2C(=O)O (stereo not drawn)
inactive: locus YAL013W, strain DEP1, hits give low values 0.993 | locus YAL021C, strain ccr4, hits give low values 0.98 | locus YAL026C, strain drs2, hits give low values 0.983 | locus YAL030W, strain snc1, hits give low values 0.978 | locus YAL040C, strain CLN3, hits give low values 1.01 | locus YBL061C, strain skt5, hits give low values 1.01 | locus YBR009C, strain hhf1, hits give low values 0.991 | locus YBR021W, strain FUR4, hits give low values 0.988 | locus YBR023C, strain chs3, hits give low values 1.01 | locus YBR171W, strain sec66, hits give low values 0.994 | locus YBR229C, strain ROT2, hits give low values 1.01 | locus YBR231C, strain swc5, hits give low values 1.01 | locus YBR279W, strain paf1, hits give low values 1.01 | locus YCL011C, strain gbp2, hits give low values 0.974 | locus YCL016C, strain dcc1, hits give low values 0.995 | locus YCL029C, strain bik1, hits give low values 0.956 | locus YCL061C, strain MRC1 (second series), hits give low values 1.02 | locus YCL069W, strain vba3, hits give low values 0.979 | locus YCR088W, strain abp1, hits give low values 1.01 | locus YDL005C, strain med2, hits give low values 0.967 | locus YDL035C, strain GPR1, hits give low values 0.987 | locus YDL040C, strain nat1, hits give low values 0.997 | locus YDL074C, strain BRE1, hits give low values 1.05 | locus YDL101C, strain DUN1, hits give low values 1 | locus YDL134C, strain PPH21, hits give low values 0.988 | locus YDL185W, strain tfp1, hits give low values 0.958 | locus YDL192W, strain arf1, hits give low values 0.968 | locus YDR001C, strain nth1, hits give low values 0.968 | locus YDR069C, strain doa4, hits give low values 1.01 | locus YDR101C, strain arx1, hits give low values 1.01 | locus YDR137W, strain rgp1, hits give low values 0.945 | locus YDR150W, strain NUM1, hits give low values 0.994 and 1.01 | locus YDR159W, strain sac3, hits give low values 0.955 | locus YDR162C, strain NBP2, hits give low values 0.982 | locus YDR195W, strain ref2 0.975 | locus YDR297W, strain sur2, hits give low values 0.991 | locus YDR318W, strain mcm21, hits give low values 0.969 | locus YDR334W, strain swr1, hits give low values 0.976 | locus YDR335W, strain msn5, hits give low values 0.988 | locus YDR363W, strain ESC2, hits give low values 1.02 | locus YDR388W, hits give low values 0.981 | locus YDR392W, strain spt3, hits give low values 0.935 | locus YDR502C, strain sam2, hits give low values 0.987 | locus YEL003W, strain gim4, hits give low values 0.997 | locus YEL037C, strain rad23, hits give low values 0.984 | locus YEL061C, strain CIN8 (second series), hits give low values 0.999 | locus YEL061C, strain CIN8, hits give low values 0.994 | locus YER002W, strain NOP16, hits give low values 0.998 | locus YER015W, strain faa2, hits give low values 0.99 | locus YER016W, strain bim1, hits give low values 0.988 | locus YER110C, hits give low values 0.96 | locus YER111C, strain swi4, hits give low values 1 | locus YER155C, strain BEM2 (second series), hits give low values 1.01 | locus YER155C, strain BEM2, hits give low values 1 | locus YER167W, strain BCK2, hits give low values 0.997 | locus YFR010W, strain ubp6, hits give low values 0.981 | locus YGL078C, strain dbp3, hits give low values 0.982 | locus YGL086W, strain mad1, hits give low values 0.995 | locus YGL167C, strain pmr1, hits give low values 0.998 | locus YGL173C, strain kem1, hits give low values 1 | locus YGL227W, strain vid30, hits give low values 0.996 | locus YGL240W, strain doc1, hits give low values 1.02 | locus YGL248W, strain PDE1, hits give low values 1.01 | locus YGL253W, strain hxk2, hits give low values 0.974 | locus YGR135W, strain pre9, hits give low values 0.974 | locus YGR252W, strain gcn5, hits give low values 0.996 | locus YHR013C, strain ard1, hits give low values 0.994 | locus YHR027C, strain rpn1, hits give low values 1.01 | locus YHR030C, strain SLT2, hits give low values 0.988 and 0.999 | locus YHR079C, strain IRE1 (second series), hits give low values 0.965 | locus YHR079C, strain IRE1, hits give low values 1.02 | locus YHR094C, strain hxt1, hits give low values 0.985 | locus YHR129C, strain ARP1, hits give low values 0.991 | locus YHR142W, strain chs7, hits give low values 0.975 | locus YHR200W, strain rpn10, hits give low values 0.96 | locus YIL066C, strain RNR3, hits give low values 1 | locus YIL073C, strain SPO22, hits give low values 0.922 | locus YIL125W, strain kgd1, hits give low values 0.985 | locus YIR030C, strain dcg1, hits give low values 0.973 | locus YJL092W, strain hpr5, hits give low values 0.984 | locus YJL095W, strain BCK1 (second series), hits give low values 0.993 | locus YJL095W, strain BCK1, hits give low values 1.03 and 0.992 | locus YJL115W, strain asf1, hits give low values 0.984 | locus YJL129C, strain trk1, hits give low values 1.02 | locus YJL134W, strain LCB3, hits give low values 0.99 | locus YJL154C, strain vps35, hits give low values 0.975 | locus YJL164C, strain tpk1, hits give low values 0.965 | locus YJL166W, strain qcr8, hits give low values 1.02 | locus YJL168C, strain set2, hits give low values 0.979 | locus YJL187C, strain SWE1 (second series), hits give low values 1.01 | locus YJL187C, strain SWE1, hits give low values 0.986 | locus YJR043C, strain POL32, hits give low values 0.997 | locus YJR066W, strain TOR1, hits give low values 0.966
